Screening data deposited in PubChem by several laboratories.
SKKanGAS inh – inhibitors of SKKanGAS S. pyogenes growth in kanamycin (SK-promoter or general growth effect); BacTiter-Glo, 6 h; inhibition, % at 7.5 µM; 300,000 tested, 1.3% active; AID 1662;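 active means mean replicate score, as percent of positive control median, at least 50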;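 further: strain carries kanamycin resistance gene driven by streptokinase promoter and grows in 40 µg/ml kanamycin; loss of luminescence reflects streptokinase promoter inhibition or plain growth inhibition; 0% = median of DMSO wells and 100% = positive control at its reference dose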
NALP3 yeast inh – NALP3 inhibition in yeast. Yeast reconstituted NLRP3/ASC/caspase-1, beta-gal luminescence, 24 h. inhibition, % at 10 µM. 330,000 tested, 0.39% active. AID 2825;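 active means inhibition of 50% or more; inactive means inhibition below 50%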;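 further: plate controls were induced DMSO wells for no effect and uninduced yeast grown without galactose for full effect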
tim10-1 inh – growth inhibitors of tim10-1 mutant yeast. inhibition, % at 20 µM. S. cerevisiae tim10-1 ts strain growth, BacTiter-Glo, 24 h. 330,000 tested, 2.2% active. AID 463190;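 active means inhibition of at least 40%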;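 further: mutant grown at 25 °C; 0% = DMSO wells with yeast and 100% = wells holding no yeast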
TIM10 inh – inhibits growth of TIM10 yeast strain. S. cerevisiae TIM10 strain growth, BacTiter-Glo luminescence, 24 h. inhibition, % at 10 µM. 330,000 tested, 1.4% active;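 active means inhibition of 40% or more at the single tested concentration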;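 further: wild-type TIM10 isogenic control strain grown at permissive 25 °C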
tim23-1 inh – growth inhibitors of tim23-1 mutant yeast; S. cerevisiae tim23-1 growth, BacTiter-Glo luminescence, 24 h; inhibition, % at 20 µM; 330,000 tested, 1.3% active;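 active means growth inhibition of the mutant yeast at or above 50%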;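 further: temperature-sensitive mutant grown at 25 °C; plate controls were DMSO-treated mutant yeast for no effect and medium wells lacking yeast for full effect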
PfHsp90 yeast 2 – growth inhibition of yeast expressing Plasmodium Hsp90 | inhibition, % at 9.4 µM | 310,000 tested, 0.32% active | S. cerevisiae expressing PfHsp90, BacTiter-Glo ATP, 48 h; yeast lacking PDR1 and PDR3 efflux regulators | AID 504621;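 active means every replicate shows inhibition above about 80%, whatever the replicate mean, limit read from the data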;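 further: 0% = DMSO neutral controls and 100% = 20 µM radicicol positive controls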
tim23-1 confirm – confirmation of tim23-1 mutant yeast growth inhibitors; shares compounds with tim23-1 inh; S. cerevisiae tim23-1 growth, BacTiter-Glo luminescence, 24 h; inhibition, % at 20 µM; 4,400 tested, 83% active;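 active means inhibition above about 39% in either of two replicate wells at 20 µM, limit read from the data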;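 further: temperature-sensitive tim23-1 mutant grown at 25 °C; 0% = DMSO wells with yeast and 100% = medium wells without yeast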
* hit, by the source's call; ? = inconclusive; nt = no result given. In the library only some 4.5% were active in any assay of this set; here they are far more common.

SMILES | SKKanGAS inh | NALP3 yeast inh | tim10-1 inh | TIM10 inh | tim23-1 inh | PfHsp90 yeast 2 | tim23-1 confirm
O=C(O)c1cccc(NC(=O)c2ccccc2)c1 | nt | nt | nt | nt | nt | 0 | nt
Nc1c(N(Cc2ccco2)C(=O)c2ccc(Br)cc2)c(=O)[nH]c(=O)n1Cc1ccccc1 | nt | 4 | 6 | 17 | 59* | 16 | 72*
CC[C@@]1(c2ccccc2OC)ON(c2ccccc2C(F)(F)F)C1=O | nt | 11 | 5 | 34 | 57* | -10 | 51*
CCOC(=O)C1Nc2c(cc(C(F)(F)F)cc2[N+](=O)[O-])C2c3ccccc3CC12 (configuration not stated) | 37 | 21 | 13 | 2 | 10 | -6 | nt
O=C(Nc1ccc(Br)c(Cl)c1)C1CC1 | 3 | 21 | 2 | 32 | 63* | nt | 56*
O=C(C(Cc1ccccc1)n1cccc1)N1CCN(c2ccccc2)CC1 (configuration not stated) | 1 | 5 | 17 | 12 | 55* | -12 | 31
N#C/C(=C\c1ccc(OCc2ccccc2)cc1)C(N)=O | 11 | 13 | 34 | 6 | 63* | 9 | 52*
CN(C)/C=C1/C=C(c2ccccc2)OC1=O | -2 | -7 | 1 | 33 | 56* | -21 | 41*
CCOc1ccc2c(c1)/C(=N/N1C(=O)c3ccccc3C1=O)C(=O)N2 | 0 | 12 | 17 | 23 | 16 | 31 | nt
O=C(Nc1cc(-c2ccccc2)[nH]n1)c1ccccc1F | -4 | 46 | -15 | 13 | 51* | nt | 41*
Cc1ccc2ccc3cccnc3c2n1 | 43 | nt | nt | nt | nt | 10 | nt
Cc1cc(OCC(=O)c2ccc(C(F)(F)F)cc2)n2cnnc2n1 | 4 | 6 | -12 | -3 | 96* | 1 | 0
CC1(C)CC(=O)C(N=Nc2cc(Cl)c(Cl)c(Cl)c2)=C(O)C1 | 7 | 7 | 25 | 21 | 27 | -1 | nt
Cc1ccc(N/C=C/C(=O)c2cccs2)cc1 | -1 | 16 | -12 | 13 | 56* | 11 | 57*
CCC(CC)C(=O)Nc1nnc(S(=O)(=O)N2CCCC2)s1 | 2 | 5 | 9 | 7 | 18 | -4 | nt
Cc1ccc(OCc2cc(C(=O)NCc3ccc(OC(F)(F)F)cc3)no2)cn1 | -3 | 7 | 2 | -14 | 12 | 6 | nt
CC(C)(C)NC(=O)CSc1nc(-c2ccc(F)cc2)cs1 | -6 | 18 | 15 | 3 | 77* | 3 | 14
CC1CCCN(C(=O)CN(C)S(=O)(=O)c2cccc3nsnc23)C1 (configuration not stated) | 2 | 15 | -6 | 2 | 8 | -9 | nt
O=S(=O)(CCSc1ccccn1)c1nc2ccccc2s1 | 8 | 28 | 23 | 23 | 55* | -114 | 49*
CC(=O)c1ccccc1NC(=O)c1ccc(N2CCCC2=O)cc1 | 1 | 17 | 26 | 3 | 14 | nt | nt
O=C(Nc1cccc(-c2nnc(-c3ccccc3)o2)c1)c1ccc(Br)o1 | ? | 35 | 21 | 23 | 73* | 9 | 63*
CC1(C)CC(=O)c2cnc(N3CCN(c4ccccc4)CC3)nc2C1 | 0 | -9 | 28 | 10 | 31 | -15 | nt
CCOc1ccccc1NC(=S)NC(=O)c1ccco1 | -2 | -19 | 38 | 27 | 54* | -14 | 35
COc1ccc(S(=O)(=O)N(C)c2ccc(C(=O)N3CCN(c4ccccc4)CC3)cc2)cc1OC | 0 | 1 | 1 | 6 | 16 | 5 | nt
O=C(Nc1cccc(F)c1)c1cccnc1NCCc1ccccc1 | 1 | 4 | 21 | 20 | 54* | -16 | 54*
SMILES | SKKanGAS inh | NALP3 yeast inh | tim10-1 inh | TIM10 inh | tim23-1 inh | PfHsp90 yeast 2 | tim23-1 confirm
Nc1ncnc(Nc2cccc(C(F)(F)F)c2)n1 | -3 | 16 | 8 | -6 | -4 | 42 | nt
CCOc1ccc(C(=O)OCC(=O)NCC2CCCO2)cc1 (configuration not stated) | nt | 16 | -14 | -5 | -13 | -2 | nt
CCN(CC(=O)NNC(=O)c1ccccc1)Cc1ccc(OC)c(F)c1 | nt | 8 | -7 | -3 | 7 | 10 | nt
O=C(CCCN1C(=O)/C(=C/c2cccc(Br)c2)SC1=S)N1CCOCC1 | 0 | 14 | 37 | 35 | 53* | 16 | 36
C=CCOc1ccc2c(c1)C(=NO)c1cc(OCC=C)ccc1-2 | -37 | 28 | 0 | -19 | 21 | -15 | nt
O=C(c1ccco1)N1CCN(C(=O)N2c3ccccc3Sc3ccccc32)CC1 | 6 | 4 | 0 | 25 | 56* | 22 | 39
CCC(C)C(=O)Nc1nc2ccc(OC)cc2s1 (configuration not stated) | 5 | 32 | 32 | 27 | 52* | -15 | 51*
CCn1c(N2CCN(S(=O)(=O)c3ccc(Cl)cc3)CC2)nc2ccccc21 | -1 | 7 | 21 | 13 | 63* | 29 | 43*
CCCn1c(SCC(=O)NC2CC2)nnc1-c1ccccn1 | 0 | 5 | 19 | -13 | 11 | 0 | nt
COc1ccc(Br)cc1-c1nc(CCl)cs1 | -1 | 23 | 37 | 37 | 51* | -6 | 57*
O=C(CSc1nnc(-c2ccccn2)n1Cc1ccco1)c1ccccc1 | -2 | 9 | 22 | -1 | 22 | -14 | nt
C#CCOCCOCCOCCNc1nc(N2CCN(C(=O)CCCCCCCCCCNC(=O)[C@H](CO)n3cc(CCCCCN)nn3)CC2)nc(N2CCN(C(=O)CCCCCCCCCCNC(=O)[C@H](CCCN=C(N)N)n3cc(C[C@@H](C)CC)nn3)CC2)n1 | nt | 15 | 34 | 20 | 52* | nt | 49*
Cc1ccccc1Nc1nc2ccccc2s1 | 15 | 25 | 32 | 22 | 50* | 25 | 35
Cc1c(N2C(=O)/C(=C\c3ccccc3O)SC2=S)c(=O)n(-c2ccccc2)n1C | 8 | 14 | 24 | 32 | 67* | -29 | 63*
COc1ccccc1N1CCN(C(=O)c2ccc(-c3ccc(Cl)cc3)o2)CC1 | nt | 22 | 37 | 36 | 52* | nt | 48*
O=C1c2cccc3c(Cl)ccc(c23)C(=O)N1O | -1 | 41 | 23 | 10 | 61* | -6 | 69*
COc1cc(/C=C2/CCCC(C(=O)C(F)(F)F)=C2O)ccc1O | -9 | 6 | 29 | 18 | 13 | -27 | nt
O=C(NCCC1CCCCN1S(=O)(=O)c1ccccc1)C(=O)NCc1ccccn1 (configuration not stated) | 5 | 7 | -10 | 11 | 5 | 11 | nt
O=C(Nc1cccc(Cl)c1N1CCOCC1)c1ccco1 | 2 | 9 | -27 | -13 | 18 | -13 | nt
Cc1ccc(NC(=O)C2CCCC2)cc1S(=O)(=O)N1CCOCC1 | nt | 13 | 8 | 12 | 16 | 8 | nt
COc1ccc(CCN2CC(C(=O)N(C)CC(=O)Nc3cccc(F)c3)CC2=O)cc1OC (configuration not stated) | -1 | 21 | 12 | 4 | 3 | 22 | nt
